Assay results published in PubChem BioAssay.
Peptide text beside a SMILES is read from it.

test: inhibitors of mitochondrial cytochrome c release, biochemical, purified mitochondria (AID 1603); settings: stronger effect = lower value;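 note: mouse liver mitochondria challenged with calcium chloride; signal normalized to the plate average as 100%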

Row | Structure (SMILES) | cytochrome c release ratio
1 | CN[C@@H]1[C@H](O)[C@H](NC)[C@H]2O[C@@]3(O)C(=O)C[C@@H](C)O[C@H]3OC2[C@H]1O (stereo partly drawn) | 0.86
2 | CC[C@@H](C(=O)C(C)[C@@H](O)[C@H](C)CCc1ccc(C)c(O)c1C(=O)O)C1OC(CC)(C2CC[C@](O)(CC)[C@H](C)O2)C[C@@H]1C (stereo partly drawn) | 1
3 | CCCCC(=O)OC1(C(=O)CO)C(C)CC2C3CCC4=CC(=O)C=CC4(C)[C@@]3(F)[C@@H](O)CC21C (stereo partly drawn) | 1.65
4 | O=c1c(O)cc2c(O)oc3c(=O)c(O)cc4c3c2c1CC=4O | 1.61
5 | CC[C@@]1(O)C[C@H](OC2CC(N(C)C)C(OC3CC(O)C(OC4CCC(=O)C(C)O4)C(C)O3)C(C)O2)c2c(cc3c(c2O)C(=O)c2c(O)cccc2C3=O)[C@H]1C(=O)OC (stereo partly drawn) | 4.02
6 | Cc1cc(Nc2ccccc2C(=O)O)ccc1Cl | 4.31
7 | CC1CC2C3CCC4=CC(=O)C=CC4(C)[C@@]3(F)C(O)CC2(C)[C@@]1(O)C(=O)CO (stereo partly drawn) | 1.12
8 | NCCCCC(N)C(=O)NC(Cc1c[nH]c2ccccc12)C(=O)NC(CCCCN)C(=O)O (stereo not drawn) (H-Lys-Trp-Lys-OH; configuration not given here) | 0.99
9 | CC(=O)N[C@@H](Cc1c[nH]c2ccccc12)C(N)=O | 0.46
10 | CCC(=O)O[C@@H](O[P@](=O)(CCCCc1ccccc1)CC(=O)N1C[C@H](C2CCCCC2)C[C@H]1C(=O)O)C(C)C | 0.8
11 | C[C@@H]1OC(Oc2c(-c3ccc(O)c(O)c3)oc3cc(O)cc(O)c3c2=O)[C@H](O)[C@H](O)[C@H]1O (stereo partly drawn) | 0.64
12 | C=C1C(=O)OC2C1CCC1(C)CCC=C(C)C21 (stereo not drawn) | 0.81
13 | CC(NC(=O)C(NC(=O)OCc1ccccc1)C(C)C)C(=O)NC(CC(=O)O)C(=O)OC(F)F (stereo not drawn) | 0.97
